Reference: PubChem BioAssay (NCATS)
Records with an inconclusive call do not appear. Calls of active or inactive are those of the source. Unless noted, calls follow the shape of the dose curve; as a rule, active = well fitted curve in the direction sought with a large enough effect; inconclusive = small, poorly fitted or top-dose-only effect, or another doubt; inactive = no such curve, though single readings can be large; an effect the other way counts as inactive or inconclusive.

How the values were obtained:
[1] = P-glycoprotein substrates identified in KB-8-5-11 adenocarcinoma cell line, qHTS therapeutic library screen (AID 1346987); also: nearly all actives have a fitted effect of over 65% in size; also: potency is read from the fitted curve at half-maximal effect
Method in brief: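 Steps: plate 500 KB-8-5-11 cells/well in DMEM + 10% FCS (colchicine removed); pin compounds in dose-response; incubate 72 h, 37 degree C, 5% CO2; add CellTiter-Glo, 5 min; read luminescence.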

[2] = system: Zika virus NS2B-NS3 protease (unlinked complex); assay: Primary screen GU Rhodamine qHTS for Zika virus inhibitors: Unlinked NS2B-NS3 protease assay (AID 1347159); also: % is scaled to controls: 0 for no effect and ±100 for the full control effect; nearly all actives have a fitted effect of over 60% in size
Method in brief: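 Noncovalent NS2B hydrophilic domain–NS3 protease domain complex (25 nM) preincubated 15 min at room temperature with compounds (up to 114 microM) in 10 mM Tris-HCl pH 8.0, 0.01% Tween 20; 1.5 microM Rhodamine110 substrate added, fluorescence change over 15 min fitted to Hill equation.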

[3] = system: Zika virus NS2B-NS3 protease (linked construct); assay: Primary screen NINDS Rhodamine qHTS for Zika virus inhibitors (AID 1347160); also: % is scaled to controls: 0 for no effect and ±100 for the full control effect; nearly all actives have a fitted effect of over 55% in size
Method in brief: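 Purified linked NS2B-NS3 protease (NS2B hydrophilic domain joined to NS3 protease by flexible linker), 25 nM in 10 mM Tris-HCl pH 8.0, 0.01% Tween 20. Compounds titrated, 15 min preincubation at room temperature; 1.5 microM Rhodamine110 substrate, FITC fluorescence change over 15 min.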

[4] = molecular target: Cytochrome P450 2D6 (Homo sapiens) (UniProt P10635); assay: Cytochrome P450 family 2 subfamily D member 6 (CYP2D6) small molecule antagonists: luciferase biochemical (cell-free) qHTS assay (AID 1645840; active = well fitted curve in the direction sought with a large enough effect in the repeat runs; an effect the other way counts as inactive or inconclusive; also: % is scaled to controls: 0 for no effect and ±100 for the full control effect; nearly all actives have a fitted effect of over 55% in size)
Sequence of Cytochrome P450 2D6 (Homo sapiens) (P10635 whole entry, looked up): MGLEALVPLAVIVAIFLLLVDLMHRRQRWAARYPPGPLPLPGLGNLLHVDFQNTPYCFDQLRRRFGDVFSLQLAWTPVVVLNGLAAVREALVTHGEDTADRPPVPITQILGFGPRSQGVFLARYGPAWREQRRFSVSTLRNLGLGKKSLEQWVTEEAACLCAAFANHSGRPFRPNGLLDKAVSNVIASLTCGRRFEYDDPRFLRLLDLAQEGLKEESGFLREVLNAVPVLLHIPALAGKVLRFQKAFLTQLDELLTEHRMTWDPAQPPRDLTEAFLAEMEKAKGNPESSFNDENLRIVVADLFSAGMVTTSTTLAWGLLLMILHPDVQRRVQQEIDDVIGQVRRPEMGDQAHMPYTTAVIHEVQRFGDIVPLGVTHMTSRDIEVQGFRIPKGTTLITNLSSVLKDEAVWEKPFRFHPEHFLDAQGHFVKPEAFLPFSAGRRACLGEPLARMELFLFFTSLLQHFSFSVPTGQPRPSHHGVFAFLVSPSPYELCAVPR
Method in brief: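 P450-Glo luminescent screen: recombinant CYP2D6 enzyme–proluciferin substrate mix preincubated with compound 10 min at room temperature, then NADPH regeneration added for 1 h at room temperature. Detection reagent added for 20 min; luciferin light read as relative luminescence units.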

[5] = molecular target: Cytochrome P450 2C9 (Homo sapiens) (UniProt P11712); assay: Cytochrome P450 family 2 subfamily C member 9 (CYP2C9) small molecule antagonists: luciferase biochemical (cell-free) qHTS assay (AID 1645842; active = well fitted curve in the direction sought with a large enough effect in the repeat runs; an effect the other way counts as inactive or inconclusive; also: potency is read from the fitted curve at half-maximal effect; nearly all actives have a fitted effect of over 55% in size)
Sequence of Cytochrome P450 2C9 (Homo sapiens) (P11712 whole entry, looked up): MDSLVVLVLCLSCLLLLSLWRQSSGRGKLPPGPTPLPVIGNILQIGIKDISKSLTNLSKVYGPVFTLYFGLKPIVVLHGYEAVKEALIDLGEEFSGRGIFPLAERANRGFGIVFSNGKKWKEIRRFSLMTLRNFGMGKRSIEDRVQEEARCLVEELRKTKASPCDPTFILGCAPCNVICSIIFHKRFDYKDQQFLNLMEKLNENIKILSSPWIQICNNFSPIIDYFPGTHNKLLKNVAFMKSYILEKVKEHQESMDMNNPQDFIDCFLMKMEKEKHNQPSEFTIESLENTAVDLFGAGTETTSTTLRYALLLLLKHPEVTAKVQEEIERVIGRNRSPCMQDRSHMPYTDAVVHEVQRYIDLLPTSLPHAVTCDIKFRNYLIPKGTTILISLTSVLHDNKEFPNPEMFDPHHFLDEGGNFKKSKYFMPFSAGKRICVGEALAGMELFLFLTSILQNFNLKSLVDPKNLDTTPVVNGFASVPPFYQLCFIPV
Method in brief: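 Luminescence, after 20 min with luciferin detection reagent, reflected CYP2C9 turnover during a 1 h NADPH-driven reaction at 37C. Enzyme-substrate mix contained 0.4% bovine serum albumin and was preincubated with compound 10 min at room temperature.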

[6] = Primary qHTS for inhibitors of nuclear receptor binding SET domain protein 2 (NSD2) in an RCH-ACV wild type WT cells (2C) (AID 1645877); also: nearly all actives have a fitted effect of over 70% in size; also: potency is read from the fitted curve at half-maximal effect
[7] = molecular target: Glutathione peroxidase 1 (Homo sapiens) (UniProt P07203); assay: Primary qHTS Assay for Inhibitors of Recombinant Selenoprotein Glutathione Peroxidase 1 (GPX1) (AID 1845191); also: nearly all actives have a fitted effect of over 65% in size
Sequence of Glutathione peroxidase 1 (Homo sapiens) (P07203 whole entry, looked up): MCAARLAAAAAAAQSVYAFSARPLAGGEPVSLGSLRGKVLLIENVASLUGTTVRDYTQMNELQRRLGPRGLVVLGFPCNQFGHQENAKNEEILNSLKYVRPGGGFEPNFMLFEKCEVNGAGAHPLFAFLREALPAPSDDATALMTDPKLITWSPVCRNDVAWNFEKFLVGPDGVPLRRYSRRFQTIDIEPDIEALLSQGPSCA
Method in brief: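 Recombinant GPX1 (10 nM final) was preincubated with compound for 30 min at room temperature, then reacted with 1 mM GSH, 0.5 mM CHP, 0.5 mM NADPH and 100 nM glutathione reductase; NADPH fluorescence (340/450 nm) was read at 0 and 15 min.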

HaCat [8] = assay: Cytotoxic Profiling of Annotated Libraries Using Quantitative High-Throughput Screening (AID 1296008); conditions: Five cell lines viability, CellTiter-Glo ATP luminescence, 48-72 h; max response: stronger effect = lower value; also: nearly all actives have a fitted effect of over 60% in size; also: potency is read from the fitted curve at half-maximal effect; as to max response: % is scaled to controls: 0 for no effect and ±100 for the full control effect
Method in brief: (§1)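 Compounds were pin-transferred onto cells and incubated 48 or 72 hr at 37 degree Celsius, 95% humidity. CellTiter-Glo was added, plates sat 10 min at room temperature, then ATP-coupled luminescence was imaged as the viability read-out.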

KB-3-1 = assay: as above; conditions: Five cell lines viability, CellTiter-Glo ATP luminescence, 48-72 h; max response: stronger effect = lower value
Method in brief: as §1

CRL-7250 = normal cell line; assay: qHTS assay to identify novel small-molecules to repurpose for Merkel cell carcinoma treatment (AID 1296009); conditions: MCC and control cell lines, CellTiter-Glo viability, 72 h; series mostly up to 92 µM; also: nearly all actives have a fitted effect of over 60% in size
Method in brief: (§2)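 qHTS format: cells treated with library compounds in DMSO across 8 (NPC) or 11 (MIPE) concentrations. Readout after 72 hr at 37 degree celsius was CellTiter-Glo luminescence.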

HeLa = assay: Primary qHTS to identify gynecologic anti-cancer compounds using libraries of approved drugs and bioactive compounds (AID 1345084); conditions: Gynecologic cancer cell panel viability, ATPlite luminescence, 48 h; series mostly up to 57.5 µM; also: nearly all actives have a fitted effect of over 55% in size; also: potency is read from the fitted curve at half-maximal effect
Method in brief: (§3)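 Cells, 1,000 per well, were allowed to settle for 16 h at 37 C before compound addition. Five concentrations were tested for 48 h, and viability was read by ATPlite luminescence after 15 min at room temperature.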

SKOV3 = assay: as above; conditions: Gynecologic cancer cell panel viability, ATPlite luminescence, 48 h; series mostly up to 57.5 µM
Method in brief: as §3

HACAT [9] = assay: qHTS assay to identify novel small-molecules to repurpose for Merkel cell carcinoma treatment (AID 1296009); conditions: MCC and control cell lines, CellTiter-Glo viability, 72 h; at 44.8 µM (top of the series) unless noted; also: nearly all actives have a fitted effect of over 60% in size
Method in brief: as §2

[10] = Cytotoxicity counterscreen for inhibitors of SARS-CoV-2 cell entry (AID 1645845; calls by dose curve; also: nearly all actives have a fitted effect of over 50% in size)
Method in brief: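 Expi293F/hACE2 cells seeded overnight; cpd pin-transferred in DMSO, 1 h preincubation, + media, 48 h 37 C 5% CO2; ATPLite 1step luminescence; normalized to cells and no cells.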

[11] = qHTS drug screen for cell cycle checkpoint inhibitors in PARPi-resistant BRCA-mutant ovarian cancer cell lines. (AID 1963452; calls by dose curve); conditions: PEO1/OlaR viability, CellTiter-Glo luminescence, 96 h, stronger effect = lower value
Method in brief: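 PEO1, PEO4 and PEO1/OlaR ovarian cancer cells, 600 per well, exposed 96 h at 37C to a dilution series. Viability read by CellTiter-Glo luminescence, normalized to DMSO and empty wells; activity summarized as Z-AUC.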

[12] = P-glycoprotein substrates identified in KB-3-1 adenocarcinoma cell line, qHTS therapeutic library screen (AID 1346986); also: nearly all actives have a fitted effect of over 60% in size
Method in brief: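 Resistance attributable to P-gp was assessed by comparing AC50 in KB-8-5-11 with parental KB-3-1 and by tariquidar reversal. Cells were exposed 72 h and viability read by CellTiter-Glo.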

CN1C(=O)CN=C(c2ccccc2Cl)c2cc(Cl)ccc21
active: Potency [5] 21.3 µM
inactive: Potency [1] | Potency [2] | Potency [3] | Potency [4] | Potency [6] | Potency [7] | max response (HaCat [8]) 2.59% | max response (KB-3-1) -0.99% | Potency (CRL-7250) | Potency (HeLa) | Potency (SKOV3)

Cc1cccc(NC(=O)N[C@H]2CN(C)c3ccccc3C(c3ccccc3)=N2)c1
inactive: Potency [2] | Potency [3] | Potency [7] | outcome (HaCat [8]) | max response (KB-3-1) 6.39% | outcome (HACAT [9]) | Potency (HeLa) | Potency (SKOV3)
active: Potency [6] 14.5 µM

COc1cc(O)c2c(c1)/C=C/C[C@@H](O)[C@@H](O)C(=O)CCC[C@H](C)OC2=O
inactive: Potency [1] | Potency [2] | Potency [3] | Potency [7] | max response (HaCat [8]) -18.3% | max response (KB-3-1) 5.8% | Potency (HeLa) | Potency (SKOV3)

CC(=O)N1N=C(c2ccc(N)cc2)c2cc3c(cc2C[C@H]1C)OCO3
inactive: Potency [1] | Potency [2] | Potency [3] | Potency [4] | Potency [10] | Potency [6] | Potency [7] | Z-AUC [11] 0.45 | max response (HaCat [8]) -4.11% | max response (KB-3-1) 6.29% | Potency (HeLa) | Potency (SKOV3)
active: Potency [5] 12 µM
0.412: Z-AUC ([11]; measured here: PEO4 Z-AUC)
0.452: Z-AUC ([11]; measured here: PEO1 parental Z-AUC)

C[C@]12CC[C@H]3[C@@H](CCC4=C/C(=N/OCC(=O)O)CC[C@@]43C)[C@@H]1CC[C@@H]2O
inactive: Potency [12] | Potency [2] | Potency [3] | Potency [6] | Potency [7] | max response (HaCat [8]) -24.1% | outcome (KB-3-1) | Potency (HeLa) | Potency (SKOV3)

C[C@]12CCC(=O)C=C1CC[C@@H]1[C@@H]2[C@@H](O)C[C@]2(C)C(=O)CC[C@@H]12
inactive: Potency [1] | Potency [2] | Potency [3] | Potency [6] | Potency [7] | max response (HaCat [8]) -8.66% | max response (KB-3-1) 6.55% | Potency (CRL-7250) | Potency (HeLa) | Potency (SKOV3)

Oc1ccc2c3c1O[C@H]1c4[nH]c5c(N=C=S)cccc5c4C[C@@]4(O)[C@@H](C2)N(CC2CC2)CC[C@]314
inactive: Potency [3] | Potency [7] | outcome (HaCat [8]) | max response (KB-3-1) -18.9% | outcome (HACAT [9]) | Potency (HeLa) | Potency (SKOV3)

CN1CCc2cc3c(cc2[C@H]1[C@@H]1OC(=O)c2c1ccc1c2OCO1)OCO3
inactive: Potency [12] | Potency [1] | Potency [2] | Potency [3] | Potency [6] | Potency [7] | outcome (HaCat [8]) | outcome (KB-3-1) | outcome (HACAT [9]) | Potency (HeLa) | Potency (SKOV3)

CC(=O)O[C@H]1CC[C@H]2[C@@H]3CC[C@H]4CC(=O)C=C(C)[C@]4(C)[C@H]3CC[C@]12C
inactive: Potency [1] | Potency [2] | Potency [3] | Potency [10] | Potency [7] | outcome (HaCat [8]) | max response (KB-3-1) 7.22% | outcome (HACAT [9]) | Potency (SKOV3)

CO[C@@H]1[C@H](O)[C@@H](O[C@@H]2C[C@H]3CC[C@@H]4C(CC[C@]5(C)[C@@H](C6=CC(=O)OC6)CC[C@]45O)[C@@]3(C)[C@H](O)C2)O[C@H](C)[C@@H]1O (stereo partly drawn)
active: Potency [1] 0.252 µM | Potency [6] 0.159 µM | Potency (HaCat [8]) 1.78 µM | Potency (KB-3-1) 0.448 µM | Potency (HeLa) 0.199 µM | Potency (SKOV3) 0.251 µM
inactive: Potency [2] | Potency [7]

C#CCO[C@H]1CN2CCC1CC2
inactive: Potency [1] | Potency [6] | Potency [7] | max response (HaCat [8]) 2.85% | max response (KB-3-1) 2.91% | Potency (HeLa) | Potency (SKOV3)

CN1CCc2cc3c(cc2C1C1OC(=O)c2c1ccc1c2OCO1)OCO3 (stereo not drawn)
inactive: Potency [1] | Potency [2] | Potency [3] | Potency [6] | max response (HaCat [8]) -1.45% | max response (KB-3-1) -4.22% | Potency (HeLa) | Potency (SKOV3)

C=CC(C)(C)c1[nH]c2c(CC=C(C)C)cc(CC=C(C)C)cc2c1C[C@@H]1NC(=O)[C@H](C)NC1=O
inactive: Potency [12] | Potency [1] | Potency [2] | Potency [3] | Potency [6] | Potency [7] | max response (HaCat [8]) -1.56% | outcome (KB-3-1) | Potency (HeLa) | Potency (SKOV3)

CC1=CC2/C=C(\C)CCCC(O)/C=C/C(=O)OC23C(=O)NC(CC(C)C)C3C1C (stereo not drawn)
inactive: Potency [12] | Potency [1] | Potency [2] | Potency [3] | Potency [6] | Potency [7] | max response (HaCat [8]) -3.87% | outcome (KB-3-1) | Potency (CRL-7250) | Potency (HeLa) | Potency (SKOV3)

CC[C@H]1C2CC3[C@@H]4N(C)c5ccccc5[C@]45C[C@@H]([C@H]2[C@H]5O)N3[C@H]1O
inactive: Potency [1] | Potency [2] | Potency [3] | Potency [6] | Potency [7] | outcome (HaCat [8]) | max response (KB-3-1) 2.51% | outcome (HACAT [9]) | Potency (SKOV3)
